The source of these data is PubChem BioAssay (Tox21).

SMILES strings stand for the structures. Results filed as inconclusive are left out. Where a call stands in place of a potency, no number is given. A number with no mark means an inactive call. Calls of active or inactive are those of the source. Calls come from the whole dose curve; as a rule, active = well fitted activation curve with a large enough effect in the repeat runs; inconclusive = weak or mixed curves; inactive = flat fitted curve, though single readings scatter.

This experiment can be described thus: A CellTox Green Cytotoxicity Assay to monitor cytotoxicity in HEK293 cells - 16 hour (AID 1224888). Note: nearly all actives have a fitted effect of over 35% in size. To be noted: CellTox Green fluorescence; series mostly up to 76.8 µM; activity change: at the top concentration. The text has this:
National Center for Advancing Translational Sciences [NCATS]
NIH Chemical Genomics Center [NCGC]
U.S. Environmental Protection Agency [EPA]
National Institutes of Environmental Health Sciences [NIEHS]
National Toxicology Program [NTP]
Cell-based models are critical for drug discovery. Determining the natural cytotoxic effects resulting from test compounds is an essential research activity. A CellTox Green Cytotoxicity Assay to monitor cytotoxicity in real time of continues cell culture during 40 hours of the compound treatment was used to screen Tox21 10K library compounds in Hek293 cells. CellTox Green Cytotoxicity Assay is a nonlytic, homogeneous, biofluorescent method to measure cytotoxicity in cell culture after experimental manipulation. The assay system uses a proprietary asymmetric cyanine dye that is excluded from viable cells but preferentially stains the dead cell's DNA. […] Viable cells produce no appreciable increases in fluorescence. Therefore, the fluorescence signal produced by the binding interaction with dead cell DNA is proportional to cytotoxicity.
The mixture of Hek293 cell suspension and reagents were dispensed at 600cells/6 ul/well in 1536-well tissue culture treated black solid bottom plates using a Multidrop dispenser. After the assay plates were incubated at a 37 C/5% CO2 incubator for 5 hours, 23 nL of compounds dissolved in DMSO, positive and negative controls was transferred to the assay plate by a pintool work station. The plates were incubated at 37 C for 40 hours. The fluorescence intensity were measured at 0h, 8h, 16h, 24h, 32h and 40h time points using ViewLux plate reader during compound treatment.
In the case of `N#Cc1ccccc1`, the Potency result was “inactive”. Same read-out and setting: next, `CC(C)c1cccc(C(C)C)c1`: “inactive”; `CC1(C)NC(=O)NC1=O`: “inactive”.

In the case of `CC1(C)OC[C@@H]2O[C@@]3(C(=O)O)OC(C)(C)O[C@H]3[C@@H]2O1`, the Potency entry is “inactive”. Turning to `COc1ccc([N+](=O)[O-])cc1N`, the Potency entry was “inactive”. On to `CCCCCCO`, for which the Potency result is “inactive”.

For the molecule `Nc1ccc(Cl)c(N)c1`, the Potency entry is “inactive”.

On to `OC1C(O)C(O)C(O)C(O)C1O` (stereo not given), for which the Potency entry is “inactive”. For `C[C@]12CC[C@@H]3c4ccc(O)cc4CC[C@H]3[C@@H]1C[C@@H](O)[C@@H]2O`, the Potency entry is “inactive”. Turning to `Brc1ccc(Br)c(Br)c1`, the “activity change” value was 15.1%.

For `O=C1c2ccccc2CCc2ccccc21`, the “activity change” value is -13.6% [at 35.3 µM, hits give high values]. Regarding `O=C(O)Cn1c(=O)n(Cc2ccc(Br)cc2F)c(=O)c2ccc(Cl)cc21`, the Potency result is “inactive”.

As for `C=Cc1ccc(C)cc1`, the Potency entry is “inactive”. As for `COc1ccc(C)cc1N`, the “activity change” value was -2.11%. As for `COC(=O)CCCC(=O)OC`, the Potency entry was “inactive”. `Nc1nc(N)nc(-c2ccccc2)n1`: the Potency entry was “inactive”. In the case of `CCCCCCCCCCCCCCCC(=O)OC(C)C`, the Potency entry was “inactive”. On to `CC(CCl)OP(=O)(OC(C)CCl)OC(C)CCl` (stereo not given), for which the Potency result is “inactive”. `CC(=O)c1ccc(O)cc1`: the “activity change” value is -10.2%.

As for `CC(=O)CC(C)(C)O`, the Potency result is “inactive”.

Regarding `CC(C)(Oc1ccc(CCNC(=O)c2ccc(Cl)cc2)cc1)C(=O)O`, the Potency result was “inactive”. For the molecule `CCCCCC(=O)O`, the Potency result was “inactive”. Consider `O=[N+]([O-])c1ccc2nc[nH]c2c1`, for which the Potency result is “inactive”. The same measure, in the same setting: next, `CC(C)CC(=O)CC(C)CC(C)C` (stereo not given): “inactive”.

For the molecule `NCCN1CCNCC1`, the Potency result was “inactive”. Still for that read-out and setting: next, `O=C(OCC1CCC2OC2C1)C1CCC2OC2C1` (stereo not given): “inactive”; `CC(C)OC(=O)COc1ccc(Cl)cc1Cl`: “inactive”; `C=CC(=O)OCCC(=O)O`: “inactive”. `O=C(O)c1cc2ccccc2cc1O`: the Potency entry was “inactive”. The same measure, in the same setting: next, `C=CC[N+](C)(C)CC=C`: “inactive”.

For the molecule `C[C@]12CCC(=O)C=C1CC[C@@H]1[C@@H]2[C@@H](O)C[C@@]2(C)[C@H]1CC[C@]2(O)C(=O)CO`, the Potency result was “inactive”. As for `CNC(=S)N(C)C`, the “activity change” value was -2.57%.

In the case of `CC(C)(C#N)c1cc(Cn2cncn2)cc(C(C)(C)C#N)c1`, the Potency result was “inactive”.

Regarding `COc1cc(OC)c(C(=O)CCCN2CCCC2)c(OC)c1`, the Potency entry is “inactive”. As to `CC(=O)CCC=C(C)C`, the Potency result was “inactive”. `O=C(O)c1ccc(S(=O)(=O)N(Cl)Cl)cc1`: the Potency entry is “inactive”.

Consider `O=C1CCCC1`, for which the Potency result was “inactive”. Still for that read-out and setting: next, `COc1ccccc1OCC(O)CO` (stereo not given): “inactive”.

As for `CCCOC(=O)c1ccccc1`, the Potency entry is “inactive”.

As for `CC(C)OP(=O)(CP(=O)(OC(C)C)OC(C)C)OC(C)C`, the Potency entry is “inactive”.
